Data taken from ChEMBL document CHEMBL1201862, “PubChem BioAssay data set” (2004).
Screen size: about 350,000 compounds; about 700 (0.2%) were called active. No cut-off for these calls is given here. Only a selection was taken, and actives are over-represented in it overall.

Molecular target: RecQ-like DNA helicase BLM (Homo sapiens) (UniProt P54132)
Assay: qHTS Assay for Inhibitors of Bloom's syndrome helicase (BLM).
Assay type: functional

RecQ-like DNA helicase BLM (Homo sapiens), sequence (P54132 whole entry): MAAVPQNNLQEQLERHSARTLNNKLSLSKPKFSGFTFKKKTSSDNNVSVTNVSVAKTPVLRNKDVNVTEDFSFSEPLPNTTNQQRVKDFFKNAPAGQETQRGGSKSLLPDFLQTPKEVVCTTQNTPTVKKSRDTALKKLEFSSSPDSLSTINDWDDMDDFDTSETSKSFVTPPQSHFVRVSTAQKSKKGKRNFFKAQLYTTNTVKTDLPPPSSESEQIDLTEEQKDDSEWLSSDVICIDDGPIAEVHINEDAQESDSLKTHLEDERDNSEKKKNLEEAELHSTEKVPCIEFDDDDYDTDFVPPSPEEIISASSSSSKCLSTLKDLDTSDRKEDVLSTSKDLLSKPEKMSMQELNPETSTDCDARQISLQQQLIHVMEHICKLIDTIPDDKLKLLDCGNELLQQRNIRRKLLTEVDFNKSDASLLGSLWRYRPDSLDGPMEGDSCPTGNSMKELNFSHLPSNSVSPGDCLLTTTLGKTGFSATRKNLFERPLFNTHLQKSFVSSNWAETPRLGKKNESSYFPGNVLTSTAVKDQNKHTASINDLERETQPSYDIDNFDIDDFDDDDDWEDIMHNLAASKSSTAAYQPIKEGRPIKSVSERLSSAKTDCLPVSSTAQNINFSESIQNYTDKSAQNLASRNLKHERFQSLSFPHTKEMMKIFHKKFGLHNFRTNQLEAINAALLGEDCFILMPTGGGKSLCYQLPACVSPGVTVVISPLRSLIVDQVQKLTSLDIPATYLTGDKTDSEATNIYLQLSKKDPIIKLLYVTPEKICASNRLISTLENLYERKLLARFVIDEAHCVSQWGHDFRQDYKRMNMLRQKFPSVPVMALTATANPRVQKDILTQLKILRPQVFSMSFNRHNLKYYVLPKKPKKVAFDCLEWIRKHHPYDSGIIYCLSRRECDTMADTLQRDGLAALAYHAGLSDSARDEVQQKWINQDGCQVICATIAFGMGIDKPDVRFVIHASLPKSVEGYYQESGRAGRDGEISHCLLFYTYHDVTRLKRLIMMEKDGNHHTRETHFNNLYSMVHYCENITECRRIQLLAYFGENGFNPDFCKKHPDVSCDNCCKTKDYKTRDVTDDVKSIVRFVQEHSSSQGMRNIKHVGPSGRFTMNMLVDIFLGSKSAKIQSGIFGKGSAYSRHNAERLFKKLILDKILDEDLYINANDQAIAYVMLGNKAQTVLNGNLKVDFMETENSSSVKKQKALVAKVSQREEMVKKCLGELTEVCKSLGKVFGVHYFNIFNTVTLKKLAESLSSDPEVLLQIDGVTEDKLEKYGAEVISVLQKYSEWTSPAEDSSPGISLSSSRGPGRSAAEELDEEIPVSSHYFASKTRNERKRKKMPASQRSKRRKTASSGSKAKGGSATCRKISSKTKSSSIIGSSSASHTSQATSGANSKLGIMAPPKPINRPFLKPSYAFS

SMILES | Potency
N[C@H](Cc1ccc(O)c(O)c1)C(=O)O | 28.2 µM (active)
